Growth data for eight compounds are collected here from PubChem BioAssay (NCI).

Some test systems named below: NCI-H23 lung; NCI-H226 lung; NCI-H322M lung; HOP-62 NSCLC; HOP-92 NSCLC; NCI-H522 lung; A549/ATCC NSCLC; 786-0 renal; COLO 205 colon; DU-145 prostate; K-562 leukemia; MALME-3M melanoma; MDA-MB-231 breast; SF-268 CNS; SF-295 CNS; SF-539 CNS; UACC-257 melanoma; M14 melanoma; RXF 393 renal.
Holding throughout (experiment): NCI-60 one-dose screen, 48 h (100 = growth as untreated, 0 = no growth, -100 = all killed)
Common to all, as to conditions: 10 µM

About 83,000 compounds went through this panel and 20% of them were active in at least one assay; those are over-represented in the sample as a whole.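 Percent growth is the endpoint: 0 to 100 indicates growth inhibition (40 means 60% inhibition), 0 means no net growth, and negative values indicate cell death.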 A number with no mark means an inactive call. Calls of active or inactive are those of the source. Rule for the calls: active = growth percent below 10; inactive = the rest.

With `COc1ccc(-c2cc(-c3cc(C(=O)c4ccc(Br)cc4)n4ccc(C)cc34)nc(N)c2C#N)cc1`, the growth is 63.1% in the test on NCI-H23 lung; 60.4% in the test with NCI-H226 lung; 93.6% in the test with NCI-H322M lung; 95.1% with HOP-62 NSCLC; 87.5% in the test on HOP-92 NSCLC; 89.9% with NCI-H522 lung. The growth with A549/ATCC NSCLC was 93.2%; with 786-0 renal, 56.9%; with COLO 205 colon it was 67.2%; with DU-145 prostate, 75.9%; with K-562 leukemia, 92.6%; in the test on MALME-3M melanoma, 74.4%. Also, the growth in the test with MDA-MB-231 breast was 59.7%; in the test with SF-268 CNS, 93.9%; with SF-295 CNS, 89.1%; with SF-539 CNS, 5.3% (active); in the test with UACC-257 melanoma, 88%; in the test on M14 melanoma, 64.6%.

`O=C1CCC(N2Cc3c(C#CCCCNC(=O)c4ccc(NC(=O)[C@@H]5NC6(CCCCC6)[C@@]6(C(=O)Nc7cc(Cl)ccc76)[C@H]5c5cccc(Cl)c5F)cc4)cccc3C2=O)C(=O)N1` (some centres undefined): the growth in the test on NCI-H23 lung was 74.4%; in the test with NCI-H226 lung, 24.1%; in the test on NCI-H322M lung it was 77.5%; in the test on HOP-62 NSCLC, 72.7%; in the test on HOP-92 NSCLC it was 39.3%; in the test on NCI-H522 lung, 70.3%. Besides, the growth in the test with A549/ATCC NSCLC is 34.5%; with 786-0 renal, 48.4%; in the test with COLO 205 colon, 70.5%; with DU-145 prostate, 82.1%; in the test on MALME-3M melanoma it was 17.7%; with MDA-MB-231 breast, 52%. The growth in the test with RXF 393 renal is 46.3%; in the test with SF-268 CNS, 70.3%; in the test on SF-295 CNS, 54.8%; in the test with SF-539 CNS, 35.1%; with UACC-257 melanoma, 60.5%; in the test on M14 melanoma, 50.1%.

In the case of `Cn1cc(/C=N/Nc2cccc(Cl)n2)c2ccccc21`, the growth is 69.2% with NCI-H23 lung; 68.9% in the test with NCI-H226 lung; 89.9% with NCI-H322M lung; 75.8% with HOP-62 NSCLC; 42.8% with HOP-92 NSCLC; 74.3% in the test with NCI-H522 lung. Further, the growth was 76% in the test with A549/ATCC NSCLC; 63.7% in the test with 786-0 renal; 67.7% in the test with COLO 205 colon; 72.5% with DU-145 prostate; 20.2% with K-562 leukemia; 70.7% in the test with MALME-3M melanoma. The growth with MDA-MB-231 breast is 51.6%; with SF-268 CNS it was 56%; in the test on SF-295 CNS, 73.5%; in the test on SF-539 CNS, 64.6%; with UACC-257 melanoma, 88.8%; in the test with M14 melanoma it was 55.4%.

Turning to `Cc1ccc(CNC(=O)Cc2ccc3c(c2)CN(C2CCC(=O)NC2=O)C3=O)cc1` (centres undefined), the growth in the test with NCI-H23 lung is 66.5%; in the test on NCI-H226 lung, 3.79% (active); in the test with NCI-H322M lung, 16.1%; with HOP-62 NSCLC, -10.2% (active); in the test with HOP-92 NSCLC it was -22.5% (active); in the test on NCI-H522 lung it was 9.7% (active). For the same compound, the growth with A549/ATCC NSCLC was 10.6%; in the test on 786-0 renal, 0.61% (active); in the test with COLO 205 colon, -12.5% (active); in the test on DU-145 prostate, 30.2%; in the test with K-562 leukemia, 14.5%; in the test on MALME-3M melanoma it was -64.1% (active). The growth was -36.7% (active) in the test with MDA-MB-231 breast; 9.5% (active) with SF-268 CNS; 6.35% (active) with SF-295 CNS; 18.6% in the test with SF-539 CNS; 70.5% in the test with UACC-257 melanoma; -23.5% (active) in the test on M14 melanoma.

`O=C(Cn1nc(-c2ccccc2)ccc1=O)NNC(=S)NC1CCCCC1`: the growth in the test on NCI-H23 lung was 105%; with NCI-H226 lung, 105%; in the test on NCI-H322M lung, 99.6%; in the test on HOP-62 NSCLC, 104%; in the test with HOP-92 NSCLC it was 116%; in the test with NCI-H522 lung, 104%. In addition, the growth in the test with A549/ATCC NSCLC is 114%; in the test on 786-0 renal, 105%; in the test on COLO 205 colon, 135%; in the test with DU-145 prostate it was 117%; in the test with K-562 leukemia, 90.4%; in the test on MALME-3M melanoma, 105%. Besides, the growth is 109% in the test with MDA-MB-231 breast; 113% in the test on SF-268 CNS; 101% in the test with SF-295 CNS; 97.3% in the test on SF-539 CNS; 111% with UACC-257 melanoma; 122% with M14 melanoma.

As for `Cc1ccc(-c2nc3ccc(C(=O)N=Nc4c(O)[nH]c5ccc(Br)cc45)cc3[nH]2)cc1`, the growth was -3.58% (active) with NCI-H23 lung; 91.7% with NCI-H226 lung; 77.7% with NCI-H322M lung; 68.7% with HOP-62 NSCLC; 88.3% in the test with HOP-92 NSCLC; 25% in the test with NCI-H522 lung. Also, the growth with A549/ATCC NSCLC is 87.1%; with 786-0 renal, 36.3%; in the test with COLO 205 colon, 61%; in the test on DU-145 prostate, 17.2%; with MALME-3M melanoma it was 90.5%; in the test on MDA-MB-231 breast it was 23%. For the same compound, the growth in the test with RXF 393 renal was 66.1%; in the test with SF-268 CNS, 44.3%; in the test with SF-295 CNS it was 93.6%; in the test with SF-539 CNS it was 86.4%; with UACC-257 melanoma it was 99.7%; in the test with M14 melanoma, 55.8%.

For the compound `Nc1nc2c(F)c(F)c(F)c(F)c2s1`, the growth was 102% with NCI-H23 lung; 98.6% in the test with NCI-H226 lung; 103% in the test on NCI-H322M lung; 92.6% with HOP-62 NSCLC; 90.5% in the test with HOP-92 NSCLC; 99.4% in the test on A549/ATCC NSCLC. The growth in the test on 786-0 renal is 85.1%; in the test on COLO 205 colon, 114%; with DU-145 prostate, 114%; in the test with K-562 leukemia it was 93.1%; in the test with MALME-3M melanoma it was 103%; with MDA-MB-231 breast, 116%. Also, the growth in the test on RXF 393 renal is 109%; with SF-268 CNS it was 97.8%; in the test with SF-295 CNS it was 96%; in the test with SF-539 CNS, 99%; in the test on UACC-257 melanoma it was 104%; in the test on M14 melanoma, 113%.

Regarding `O=C(Cc1ccc2c(c1)CN(C1CCC(=O)NC1=O)C2=O)NCCc1ccccc1` (centres undefined), the growth with NCI-H23 lung was 72.8%; with NCI-H226 lung, 11.4%; in the test on NCI-H322M lung, 22.5%; with HOP-62 NSCLC it was 0.419% (active); in the test on HOP-92 NSCLC it was -14.1% (active); in the test with NCI-H522 lung, 35.4%. For the same compound, the growth with A549/ATCC NSCLC was 20.3%; with 786-0 renal it was 6.47% (active); with COLO 205 colon, 0.214% (active); with DU-145 prostate, 66.8%; in the test with K-562 leukemia, 20.2%; with MALME-3M melanoma it was -59.7% (active). The growth is -32.2% (active) in the test on MDA-MB-231 breast; 31.3% with SF-268 CNS; 17% in the test with SF-295 CNS; 29.1% with SF-539 CNS; 92.2% with UACC-257 melanoma; 7.92% (active) in the test on M14 melanoma.
